Sampled rows, rich in hits. Any-hit rate of the full collection: about 5.5%.
RORgamma inh: qHTS for inhibitors of ROR gamma transcriptional activity; Nuclear receptor ROR-gamma (Mus musculus), P51450; Drosophila S2 Gal4-RORgamma UAS-luciferase reporter, 20 h; Potency, µM (doses to about 53.6 µM), actives largely listed as inhibitors; 5.4% of 310,000 active; AID 2551, 2010; also: nearly all actives have a fitted effect of over 60% in size
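ROR gamma transcriptional activity was tracked as Gal4-UAS luciferase output in stably transfected Drosophila Schneider cells, with compound added 1 hr before 700 uM copper sulfate induction and a 20 hr ambient-temperature incubation.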
CtBP-E1A blk: qHTS Assay for Inhibitors of the CtBP/E1A Interaction | AlphaScreen GST-E1A/His-CtBP binding, 1536-well; stronger effect = lower value | activity change, % (test concentration not listed) | 0.49% of 340,000 active | CtBP / adenovirus E1A interaction (AlphaScreen) | AID 651724, 2012; in the data active = activity change below about -65%; inconclusive = mostly about -30% to -63%
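Protein mix (5X: 125 nM each GST-E1A, His-CtBP) was incubated with pinned compound 2 h at 37 deg C in dark, in 50 mM Tris pH 8.0 buffer with 300 mM NaCl. Glutathione donor and nickel acceptor beads followed; AlphaScreen signal read after 1 h.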
VP16 counter: VP16 counterscreen qHTS for inhibitors of ROR gamma transcriptional activity; AID 2546, 2010; Drosophila S2 Gal4-VP16 UAS-luciferase, luminescence, 20 h; 3.5% of 310,000 active; Potency, µM (series often up to 53.6 µM), hits mostly inhibitors;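 also: Gal4-VP16 expression switched on by copper sulfate through the metallothionein promoter; nearly all actives have a fitted effect of over 50% in size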
Six1-Eya2 inh: qHTS Assay for Inhibitors of the Six1/Eya2 Interaction | Homeobox protein SIX1 (Homo sapiens) + Protein phosphatase EYA2 (Homo sapiens), … | AlphaScreen GST-Six1/His-Eya2 binding, biochemical; stronger effect = lower value | activity change, % (test concentration not listed) | 0.56% of 360,000 active; in the data active = activity change below about -65%; inconclusive = mostly about -30% to -63%
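AlphaScreen with GST-Six1 and His-Eya2 (5X mix: 250 nM and 500 nM), glutathione donor and nickel acceptor beads; buffer 50 mM Tris pH 8.0, 300 mM NaCl, 1 mM TCEP; 1 h at 37 C in the dark.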
CBFb-RUNX1 inh: qHTS Assay for Compounds Blocking the Interaction Between CBF-beta and RUNX1 for the Treatment of Acute Myeloid Leukemia | Runt-related transcription factor 1 (Homo sapiens) + Core-binding factor subunit beta … | AlphaScreen CBFb-His/RUNX1-biotin binding, biochemical | Potency, µM (titrated, usually from 59.8 µM), most hits filed as inhibitors | AID 1477, 2009 | 230,000 tested, under 10 active
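AlphaScreen proximity signal reports loss of binding between His-tagged CBF-beta and biotin-labelled RUNX1, each at 30 nM. Proteins are pre-associated for 20 minutes, compounds added for 15 minutes, then beads for 90 minutes, all at ambient temperature.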
MBNL1-CUG inh: qHTS Assay for Inhibitors of MBNL1-poly(CUG) RNA binding; Muscleblind-like protein 1 (Homo sapiens), Q9NR56; 0.036% of 280,000 active; TR-FRET MBNL1-His/biotin-(CUG)12 binding, 665/545 ratio; Potency, µM (titrated, usually from 57.5 µM), hits mostly inhibitors; AID 2675, 2010; active = well fitted inhibition curve with a large enough effect in the signal ratio, with a control signal flat, not every such curve was filed as active; inconclusive = small, poorly fitted or top-dose-only effect, or effect the other way, or a change in a side signal; inactive = no such curve, though single readings can be large or run the other way; the % refers to the signal ratio
Target sequence (Q9NR56 whole entry, looked up): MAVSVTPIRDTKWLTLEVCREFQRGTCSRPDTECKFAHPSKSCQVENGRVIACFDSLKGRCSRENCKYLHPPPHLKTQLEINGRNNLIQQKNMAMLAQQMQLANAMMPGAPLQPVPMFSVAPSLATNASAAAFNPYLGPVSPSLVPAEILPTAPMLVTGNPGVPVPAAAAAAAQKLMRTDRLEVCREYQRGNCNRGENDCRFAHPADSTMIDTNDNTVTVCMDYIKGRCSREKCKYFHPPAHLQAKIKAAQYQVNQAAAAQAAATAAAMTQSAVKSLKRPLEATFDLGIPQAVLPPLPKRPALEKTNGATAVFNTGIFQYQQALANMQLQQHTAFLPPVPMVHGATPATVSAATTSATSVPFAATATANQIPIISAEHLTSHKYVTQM
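Ratiometric TR-FRET (665 over 545 nm, excitation 340 nm) tracks disruption of MBNL1-His/biotin-(CUG)12 complex after 60 min at room temperature, with compounds at 92 nM to 58 uM final.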
Numbers stand for hits; [ ] = dose if it differs, or a comment. Unless noted, calls follow the shape of the dose curve; as a rule, active = well fitted curve in the direction sought with a large enough effect; inconclusive = small, poorly fitted or top-dose-only effect, or another doubt; inactive = no such curve, though single readings can be large; an effect the other way counts as inactive or inconclusive.

For O=C(COc1ccccc1Cl)c1ccc2c(c1)CCCC2 the results were RORgamma inh 14µM, CtBP-E1A blk inactive, VP16 counter inconclusive, Six1-Eya2 inh inactive, CBFb-RUNX1 inh inconclusive and MBNL1-CUG inh inactive.
Screening COc1ccc(C2CC(c3ccccc3)Nc3nc(NC(=O)c4ccco4)nn32)cc1 (centres undefined) returned RORgamma inh 6.3µM, CtBP-E1A blk inactive, VP16 counter 7.1µM, Six1-Eya2 inh inactive, CBFb-RUNX1 inh inactive and MBNL1-CUG inh inactive.
Screening C=CCOc1ccc(C(=O)/C=C2/C(=O)Nc3ccccc32)cc1 returned RORgamma inh inconclusive, CtBP-E1A blk inactive, VP16 counter inactive, Six1-Eya2 inh inactive and MBNL1-CUG inh inactive.
For COC(=O)CCCn1c(C)cc(C(=O)CCl)c1C the results were RORgamma inh 8.9µM, CtBP-E1A blk inactive, VP16 counter inactive, Six1-Eya2 inh inactive, CBFb-RUNX1 inh inactive and MBNL1-CUG inh inactive.
Screening CC(C)(C)c1ccc(-n2ncc3c2CCCC3NC(=O)c2ccco2)cc1 (centres undefined) returned CtBP-E1A blk inactive and Six1-Eya2 inh inactive.
For CCOC(=O)C1CCN(Cc2ccc(O)c3ncccc23)CC1 the results were RORgamma inh 2.8µM, CtBP-E1A blk -98, VP16 counter 5µM, Six1-Eya2 inh -92, CBFb-RUNX1 inh inactive and MBNL1-CUG inh inactive.
`CN1C[C@H](C(=O)N[C@]2(C)O[C@]3(O)[C@H]4CCCN4C(=O)[C@H](Cc4ccccc4)N3C2=O)C[C@H]2c3cccc4[nH]cc(c34)C[C@@H]21` gave RORgamma inh inactive, VP16 counter inactive and CBFb-RUNX1 inh inactive.
Screening CC(=O)N1c2ccc(S(=O)(=O)NC(CC(=O)O)c3ccc(Br)cc3)cc2CC1C (centres undefined) returned RORgamma inh inactive, CtBP-E1A blk inactive, VP16 counter inactive, Six1-Eya2 inh inactive and MBNL1-CUG inh inactive.
`CCCCN(C)c1c(C)nc2ccc(C(=O)NCc3ccc(OC)cc3)cn12` gave CtBP-E1A blk inactive and Six1-Eya2 inh inactive.
`COc1ccc(C(=O)N/C(=C/c2cccnc2)C(=O)N2CCCCCC2)cc1OC` gave RORgamma inh inactive, CtBP-E1A blk inactive, VP16 counter inactive, Six1-Eya2 inh inactive and MBNL1-CUG inh inactive.
For Cc1ccc(N2CN(CCc3ccccc3)CNC2=S)cc1 the results were RORgamma inh 5.01µM, VP16 counter 12.6µM, Six1-Eya2 inh inactive and CBFb-RUNX1 inh inactive.
Cc1cc(NC(=O)COC(=O)CNC(=O)c2cccs2)c([N+](=O)[O-])cc1C was read as CtBP-E1A blk inactive and Six1-Eya2 inh inactive.
`CCn1nnc2cc(C(=O)NCCc3ccccc3F)ccc21` gave RORgamma inh inconclusive, CtBP-E1A blk inactive, VP16 counter 11µM, Six1-Eya2 inh inactive and MBNL1-CUG inh inactive.
`O=C(O)c1ccc(Cl)c(NC(=O)C2CCN(S(=O)(=O)c3ccc4c(c3)OCCO4)CC2)c1` gave CtBP-E1A blk inactive and Six1-Eya2 inh inactive.
`O=C(NC(=S)Nc1ccc(Cc2ccncc2)cc1)c1ccc(F)cc1` gave RORgamma inh 4.5µM, VP16 counter inconclusive, Six1-Eya2 inh inactive, CBFb-RUNX1 inh inactive and MBNL1-CUG inh inactive.
For CC(=O)Nc1ccc(SC[C@H](C)CN2CC[C@H](O)CCC2=O)cc1 the results were CtBP-E1A blk inactive and Six1-Eya2 inh inactive.
`CCc1cc[n+](C2=C([O-])c3ccccc3C(=O)/C2=N\S(=O)(=O)c2cccs2)cc1` gave RORgamma inh 3.55µM, CtBP-E1A blk inactive, VP16 counter 15.8µM, Six1-Eya2 inh inconclusive, CBFb-RUNX1 inh inconclusive and MBNL1-CUG inh inconclusive.
For O=[N+]([O-])c1ccc2[nH]c(O)c(N=NC(=S)NCC3CCCO3)c2c1 (centres undefined) the results were RORgamma inh 4µM, CtBP-E1A blk inactive, VP16 counter inconclusive, Six1-Eya2 inh inactive, CBFb-RUNX1 inh inactive and MBNL1-CUG inh inactive.
For CCOC(=O)c1cnc2ccccc2c1NCc1ccco1 the results were RORgamma inh 6.31µM, VP16 counter inconclusive, Six1-Eya2 inh inactive and CBFb-RUNX1 inh inactive.
Screening Cc1nn(-c2ccccc2)c(C)c1C(=O)Nc1nnc(-c2ccco2)o1 returned RORgamma inh 0.35µM, CtBP-E1A blk inactive, VP16 counter inactive[0.365 µM], Six1-Eya2 inh inactive, CBFb-RUNX1 inh inactive and MBNL1-CUG inh inactive.
O=C(NN=C1CCCCCC1)c1ccc(Cl)s1 was read as RORgamma inh inconclusive, CtBP-E1A blk inactive, VP16 counter 13µM, Six1-Eya2 inh inactive and MBNL1-CUG inh inactive.
Cc1ccn2c(NC3CCCCC3)c(C)nc2c1 was read as RORgamma inh 13µM, CtBP-E1A blk inactive, VP16 counter inconclusive, Six1-Eya2 inh inactive, CBFb-RUNX1 inh inactive and MBNL1-CUG inh inactive.
`O=Cc1s/c(=N\S(=O)(=O)c2ccccc2)n(CCCCl)c1Cl` gave RORgamma inh 5µM, CtBP-E1A blk inactive, VP16 counter inconclusive, Six1-Eya2 inh inactive, CBFb-RUNX1 inh inactive and MBNL1-CUG inh inactive.
Screening C/C(=C\C(=O)c1ccc(C)cc1)Nc1cccc(O)c1 returned RORgamma inh 6.3µM, CtBP-E1A blk inactive, VP16 counter 3.5µM, Six1-Eya2 inh inactive, CBFb-RUNX1 inh inactive and MBNL1-CUG inh inactive.
`COc1cc(NC(=S)Nc2ccc(OC(F)F)cc2)cc(OC)c1` gave RORgamma inh 10µM, CtBP-E1A blk inactive, VP16 counter inconclusive, Six1-Eya2 inh inactive, CBFb-RUNX1 inh inactive and MBNL1-CUG inh inactive.
`CC1(C)CC(=O)C(C=NCc2ccccn2)=C(O)C1` gave RORgamma inh 7.1µM, CtBP-E1A blk inactive, VP16 counter 16µM, Six1-Eya2 inh inactive, CBFb-RUNX1 inh inactive and MBNL1-CUG inh inactive.
COCCn1c(SCC(=O)NC2CCCC2)nc2c(c1=O)SCC2 was read as RORgamma inh inactive, CtBP-E1A blk inactive, VP16 counter inactive, Six1-Eya2 inh inactive and MBNL1-CUG inh inactive.
O=C(NC1=NCCS1)c1cc(-c2ccc(-c3ccccc3)cc2)nc2ccccc12 was read as RORgamma inh 3.5µM, CtBP-E1A blk inactive, VP16 counter 5µM, Six1-Eya2 inh inactive and CBFb-RUNX1 inh inactive.
COc1ccc(-c2[nH]ncc2-c2csc(C)n2)c(O)c1 was read as RORgamma inh inactive, VP16 counter inconclusive, Six1-Eya2 inh inactive, CBFb-RUNX1 inh inactive and MBNL1-CUG inh inactive.
For O=[N+]([O-])c1cccc(/C=N/n2cnnc2)c1O the results were RORgamma inh inactive, CtBP-E1A blk inactive, VP16 counter inactive, Six1-Eya2 inh inactive and CBFb-RUNX1 inh inactive.

Screening data (PubChem)
